Experimental findings from PubChem BioAssay (NCATS) are described below.

Inconclusive results are not listed. Calls of active or inactive are those of the source. Unless noted, calls come from the whole dose curve; as a rule, active = well fitted curve in the direction sought with a large enough effect; inconclusive = small, poorly fitted or top-dose-only effect, or another doubt; inactive = no such curve, though single readings can be large; an effect the other way counts as inactive or inconclusive.

The target in experiment [1] is ATP-dependent 6-phosphofructokinase (Trypanosoma brucei brucei) (UniProt O15648). The experiment is described as follows: qHTS Assay to Find Inhibitors of T. brucei phosphofructokinase: hit validation (AID 492961).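 Note: luminescence reports ADP formed as PFK phosphorylates fructose-6-phosphate with ATP; series mostly up to about 51 µM; % is set by controls: 0 for no effect and ±100 for the full control effect.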 A digest of the protocol:
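Compounds titrated; %activity normalized to 0x and 1x enzyme controls, curve-fitted. Readout: ADP-Glo luminescence after 45 min room-temperature reaction of 1.25 nM PFK, 0.1 mM ATP, 0.5 mM F6P, pH 8.0.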

Experiment [2] in a line: Validation screen for small molecules that induce genotoxicity in human embryonic kidney (HEK293T) cells expressing luciferase-tagged ELG1 (AID 493106). Note: potency is the fitted concentration of half-maximal effect. The gist of the method:
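HEK293T cells expressing luciferase-tagged ELG1 were exposed to compound or DMSO vehicle for 16 hr at 37 °C, 5% CO2. Genotoxic stress raises ELG1 levels, so increased luciferase signal after ONE-Glo addition and 30 min at room temperature marks hits.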

Experiment [3] deals with Thyrotropin-releasing hormone receptor (Homo sapiens) (UniProt P34981). Kind of experiment: qHTS for Small Molecule Agonists and Allosteric Enhancers of Human TRH Receptor: Validation Screen for Agonists (AID 493127;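 active = calcium activation more than 3 SD above the typical response in the agonist read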;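 note: intracellular calcium rise by fluo-8 fluorescence before TRH EC20 addition; 0% is about no effect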). As to conditions: TRH receptor agonist cell assay; at 2 µM; stronger effect = higher value. The gist of the method:
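TRHR-expressing cells were plated overnight in serum-containing medium, then loaded with fluo-8 calcium dye at room temperature for 30 min–1.5 h. After a 10 s baseline, compound was pin-transferred and calcium fluorescence (ex 480/em 530) read kinetically for agonist response.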
A general note: In qHTS, concentration-response curves come from the screen itself.

The nature of experiment [4]: Nrf2 qHTS screen for inhibitors: Validation (AID 493153; active = well fitted inhibition curve with a large enough effect in the main read-out, with a control signal flat, not every such curve was filed as active). As to conditions: Potency: luciferase luminescence; viability change: measured here: cytotoxicity max response. The gist of the method:
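A549 cells carrying an ARE-driven firefly luciferase reporter, in 5% FBS OPTI-MEM, were treated with compounds in concentration-response for 18-24 h at 37°C. Viability was read by CellTiter-Fluor fluorescence, then Nrf2 activity by luciferase luminescence.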

Experiment [5] in a line: qHTS for Inhibitors of Cell Surface uPA Generation: Validation Assay (AID 493164).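 Note: RAW 264.7 macrophage cells exposed to compound for 18 h; 0% is about no effect.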 The gist of the method:
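RAW 264.7, 4000 cells/well, o/n plating; cpd 7-pt 1:5 dilution 2.45 nM–38.3 uM final; 18 h, 37 C/5% CO2; ATP-Lite, 5 s luminescence exposure.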

The target of experiment [6] is Galactokinase (Homo sapiens) (UniProt P51570). Kind of experiment: qHTS Validation Assay for Inhibitors of Human Galactokinase (GALK) (AID 493189). Note: 0% is about no effect. A digest of the protocol: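 GALK (5 nM) with 35 uM ATP and 100 uM galactose in HEPES pH 8.0 with MgCl2, NaCl, DTT and BSA. Reaction ran 1 h at room temperature. Residual ATP read by Kinase-Glo Plus luminescence.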
Chain of Galactokinase (Homo sapiens) (P51570 whole entry, looked up): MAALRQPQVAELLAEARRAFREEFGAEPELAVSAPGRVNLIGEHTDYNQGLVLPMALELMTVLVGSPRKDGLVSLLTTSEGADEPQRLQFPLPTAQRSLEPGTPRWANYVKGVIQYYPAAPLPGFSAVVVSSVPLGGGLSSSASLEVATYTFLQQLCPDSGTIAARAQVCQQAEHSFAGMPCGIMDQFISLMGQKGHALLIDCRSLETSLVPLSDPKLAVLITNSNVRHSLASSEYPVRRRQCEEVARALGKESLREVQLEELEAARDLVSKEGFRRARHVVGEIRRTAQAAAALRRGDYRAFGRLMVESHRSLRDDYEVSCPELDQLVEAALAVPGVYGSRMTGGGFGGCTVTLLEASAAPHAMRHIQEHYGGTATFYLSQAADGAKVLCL
Experiment [7] in a line: Validation screen for small molecules that induce DNA re-replication in SW480 colon adenocarcinoma cells (AID 504364). Note: 0% is about no effect. The gist of the method: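 SW480 cells seeded at 250 per well were exposed to compound or DMSO for 48 hr at 37 C, 5% CO2, then stained with Hoechst for 40 min. DNA content per nucleus was imaged (405 nm ex, 500-530 nm em).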
For experiment [8], the target named is Peptidyl-prolyl cis-trans isomerase NIMA-interacting 1 (Homo sapiens) (UniProt Q13526). The experiment is described as follows: qHTS Validation Assay to Find Inhibitors of Pin1 (AID 504536; active = well fitted inhibition curve with a large enough effect in the polarisation, with a control signal flat, not every such curve was filed as active; the % refers to the polarisation;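 note: 0% = full Pin1 enzyme wells and -100% = no-enzyme wells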). A digest of the protocol: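 Fluorescence polarization competition: compounds (titration) displace HiFluor-488-labeled Pin1-1b peptide from Pin1 (0.3 uM final) in pH 7.5 HEPES buffer with DTT, 10 min at room temperature; %Activity normalized to no-enzyme wells, curves fitted.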
Chain of Peptidyl-prolyl cis-trans isomerase NIMA-interacting 1 (Homo sapiens) (Q13526 whole entry, looked up): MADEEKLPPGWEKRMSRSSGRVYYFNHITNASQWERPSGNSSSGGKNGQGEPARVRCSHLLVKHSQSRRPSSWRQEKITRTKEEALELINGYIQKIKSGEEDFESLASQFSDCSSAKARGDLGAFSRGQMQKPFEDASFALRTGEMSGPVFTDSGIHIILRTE

Experiment [9] has as its target Phosphoglycerate kinase, glycosomal (Trypanosoma brucei brucei) (UniProt P07378). Kind of experiment: qHTS Validation Assay to Find Inhibitors of Phosphoglycerate Kinase (AID 504547).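 Note: control wells lack PGK and mark full inhibition.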 The gist of the method: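 PGK activity was coupled to GAPDH (100nM final), which generates the unstable substrate 1,3-bisphosphoglycerate in-well. Reactions ran 60 minutes at room temperature in 100mM TEA pH 7.6, 5mM MgCl2, 0.01% Tween-20, then Kinase-Glo Plus luminescence was read.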

The target of experiment [10] is ATPase family AAA domain-containing protein 5 (Homo sapiens) (UniProt Q96QE3). The experiment is described as follows: Validation screen for small molecules that inhibit ELG1-dependent DNA repair in human embryonic kidney (HEK293T) cells expressing luciferase-tagged ELG1 (AID 493107).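 Note: cells co-treated with the DNA-damaging agent 5-fluorouridine alongside compound; series mostly up to about 46 µM; % is set by controls: 0 for no effect and ±100 for the full control effect; inhibitors lower the ELG1-luciferase luminescence signal; nearly all actives have a fitted effect of over 70% in size.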 A digest of the protocol: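 HEK293T cells expressing luciferase-tagged ELG1 were co-treated with 5-fluorouridine and compound or DMSO for 16 hr at 37 °C, 5% CO2. Luciferase activity was then read with ONE-Glo after 30 min at room temperature; suppressed signal indicates blocked ELG1 function.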
Chain of ATPase family AAA domain-containing protein 5 (Homo sapiens) (Q96QE3 whole entry, looked up, the tested form may be a part): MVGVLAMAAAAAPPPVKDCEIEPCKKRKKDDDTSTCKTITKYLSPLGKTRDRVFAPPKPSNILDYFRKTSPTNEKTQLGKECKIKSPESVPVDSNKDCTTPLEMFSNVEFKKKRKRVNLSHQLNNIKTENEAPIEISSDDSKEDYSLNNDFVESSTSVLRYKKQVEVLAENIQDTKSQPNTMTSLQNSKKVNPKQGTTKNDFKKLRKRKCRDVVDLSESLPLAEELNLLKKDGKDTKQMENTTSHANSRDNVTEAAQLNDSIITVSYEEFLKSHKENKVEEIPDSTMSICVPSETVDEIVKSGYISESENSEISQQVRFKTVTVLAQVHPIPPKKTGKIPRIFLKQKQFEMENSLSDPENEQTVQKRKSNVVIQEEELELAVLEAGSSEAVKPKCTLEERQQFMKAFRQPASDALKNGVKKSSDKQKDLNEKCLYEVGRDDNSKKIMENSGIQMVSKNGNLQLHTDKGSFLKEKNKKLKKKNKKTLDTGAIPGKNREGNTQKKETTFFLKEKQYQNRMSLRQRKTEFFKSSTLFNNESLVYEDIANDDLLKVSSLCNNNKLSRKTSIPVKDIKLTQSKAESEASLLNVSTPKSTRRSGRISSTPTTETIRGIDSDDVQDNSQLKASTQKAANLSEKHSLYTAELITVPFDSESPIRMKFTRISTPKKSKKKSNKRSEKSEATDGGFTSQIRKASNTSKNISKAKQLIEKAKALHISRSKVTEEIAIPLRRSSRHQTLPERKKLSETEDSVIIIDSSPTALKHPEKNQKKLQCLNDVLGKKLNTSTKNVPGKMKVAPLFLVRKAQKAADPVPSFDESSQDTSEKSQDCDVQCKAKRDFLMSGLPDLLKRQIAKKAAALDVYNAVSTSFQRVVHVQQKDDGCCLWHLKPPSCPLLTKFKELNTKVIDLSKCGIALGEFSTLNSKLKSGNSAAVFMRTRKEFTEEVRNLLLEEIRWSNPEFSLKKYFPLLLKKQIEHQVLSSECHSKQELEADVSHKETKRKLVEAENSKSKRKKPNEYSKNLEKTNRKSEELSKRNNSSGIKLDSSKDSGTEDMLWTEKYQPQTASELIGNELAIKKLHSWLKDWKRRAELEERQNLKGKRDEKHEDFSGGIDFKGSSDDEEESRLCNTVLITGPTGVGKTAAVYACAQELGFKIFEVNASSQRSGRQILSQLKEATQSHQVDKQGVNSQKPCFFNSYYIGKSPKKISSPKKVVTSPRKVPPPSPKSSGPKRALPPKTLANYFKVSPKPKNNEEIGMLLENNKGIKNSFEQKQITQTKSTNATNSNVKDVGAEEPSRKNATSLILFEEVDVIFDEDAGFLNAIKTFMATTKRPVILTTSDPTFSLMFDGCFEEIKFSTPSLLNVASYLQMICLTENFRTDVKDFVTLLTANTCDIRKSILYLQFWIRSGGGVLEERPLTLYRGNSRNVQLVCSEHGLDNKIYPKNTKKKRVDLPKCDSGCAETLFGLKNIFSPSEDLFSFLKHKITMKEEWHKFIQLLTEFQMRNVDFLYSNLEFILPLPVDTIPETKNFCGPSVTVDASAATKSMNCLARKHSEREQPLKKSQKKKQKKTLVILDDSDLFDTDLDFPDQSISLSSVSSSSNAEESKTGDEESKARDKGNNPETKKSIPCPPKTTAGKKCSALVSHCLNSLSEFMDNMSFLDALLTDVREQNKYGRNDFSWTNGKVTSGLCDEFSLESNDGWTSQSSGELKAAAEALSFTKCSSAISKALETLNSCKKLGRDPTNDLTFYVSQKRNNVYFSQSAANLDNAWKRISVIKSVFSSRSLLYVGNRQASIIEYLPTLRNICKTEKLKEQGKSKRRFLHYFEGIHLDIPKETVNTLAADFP

Chain of Thyrotropin-releasing hormone receptor (Homo sapiens) (P34981 whole entry, looked up): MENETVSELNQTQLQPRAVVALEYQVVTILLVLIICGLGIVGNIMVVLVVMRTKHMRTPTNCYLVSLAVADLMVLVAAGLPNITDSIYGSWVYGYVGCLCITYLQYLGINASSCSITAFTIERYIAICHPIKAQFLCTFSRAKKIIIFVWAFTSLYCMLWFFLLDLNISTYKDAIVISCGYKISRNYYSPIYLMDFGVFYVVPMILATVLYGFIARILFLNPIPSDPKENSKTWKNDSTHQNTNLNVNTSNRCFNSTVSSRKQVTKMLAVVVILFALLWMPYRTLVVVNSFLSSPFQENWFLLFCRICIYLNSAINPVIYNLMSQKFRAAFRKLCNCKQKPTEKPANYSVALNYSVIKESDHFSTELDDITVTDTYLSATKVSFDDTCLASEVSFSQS
Chain of Phosphoglycerate kinase, glycosomal (Trypanosoma brucei brucei) (P07378 whole entry, looked up): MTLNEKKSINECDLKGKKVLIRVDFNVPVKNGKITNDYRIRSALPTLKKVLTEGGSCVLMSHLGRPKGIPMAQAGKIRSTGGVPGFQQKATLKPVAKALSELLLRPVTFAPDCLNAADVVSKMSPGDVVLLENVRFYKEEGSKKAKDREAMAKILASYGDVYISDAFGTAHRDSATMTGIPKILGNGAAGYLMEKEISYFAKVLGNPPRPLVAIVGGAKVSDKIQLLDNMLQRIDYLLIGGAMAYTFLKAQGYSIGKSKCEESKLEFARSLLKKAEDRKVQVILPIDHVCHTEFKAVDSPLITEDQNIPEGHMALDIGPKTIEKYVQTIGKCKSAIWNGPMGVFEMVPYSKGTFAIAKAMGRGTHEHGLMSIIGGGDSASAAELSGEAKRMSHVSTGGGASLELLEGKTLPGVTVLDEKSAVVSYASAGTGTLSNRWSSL
Chain of ATP-dependent 6-phosphofructokinase (Trypanosoma brucei brucei) (O15648 whole entry, looked up): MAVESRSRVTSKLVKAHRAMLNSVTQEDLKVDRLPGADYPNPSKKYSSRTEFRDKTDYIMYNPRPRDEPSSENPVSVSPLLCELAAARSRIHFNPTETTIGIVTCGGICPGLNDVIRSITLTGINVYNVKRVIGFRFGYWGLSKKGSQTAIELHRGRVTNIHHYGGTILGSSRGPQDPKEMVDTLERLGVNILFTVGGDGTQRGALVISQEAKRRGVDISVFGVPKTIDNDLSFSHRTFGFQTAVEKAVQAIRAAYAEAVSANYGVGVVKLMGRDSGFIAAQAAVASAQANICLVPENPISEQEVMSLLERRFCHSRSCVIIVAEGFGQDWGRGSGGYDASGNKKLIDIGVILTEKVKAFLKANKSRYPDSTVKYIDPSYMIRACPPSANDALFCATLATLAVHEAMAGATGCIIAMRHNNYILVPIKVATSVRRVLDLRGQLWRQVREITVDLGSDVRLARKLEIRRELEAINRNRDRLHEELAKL

Regarding `Cc1[nH]c(=O)c(C#N)cc1-c1ccc2nccn2c1`, the outcome in experiment [1], in [5], in experiment [6], in experiment [7], in experiment [8] and in [9] was inactive. Further, the Potency entry in experiment [2] and in experiment [4] was “inactive” throughout. Moreover, the activation in experiment [3] was 0.25% (inactive). The viability change in [4] was found to be 7.27%.
`CN1CCN(CCCN2c3ccccc3Sc3ccc(C(F)(F)F)cc32)CC1`: the call in experiment [1], in [5], in [6], in experiment [7], in experiment [8] and in [9] was inactive. Also, the Potency entry in experiment [2] is “inactive”.
Turning to `CC(C[N+](C)(C)C)OC(N)=O` (stereo unspecified), the molecule was called inactive in experiment [1], in experiment [5], in experiment [6], in experiment [7], in experiment [8] and in experiment [9]. For the same molecule, the Potency entry in [2], in [10] and in [4] was “inactive” each time. Besides, in experiment [3], the activation was 0.562% (inactive). The viability change in experiment [4] is -0.659%.
In the case of `C1COC(NC(C2CC2)C2CC2)=N1`, the Potency entry in experiment [2], in [10] and in experiment [4] was “inactive” in each case. Besides, in experiment [3], the activation was -0.312% (inactive). Besides, the viability change in experiment [4] is -3.72%. For the same molecule, the molecule was classed as inactive in experiment [5], in [6], in experiment [7], in experiment [8] and in experiment [9].
As to `Cc1[nH]c(=O)c(C#N)cc1-c1ccncc1`, the molecule was classed as inactive in [1], in [5], in experiment [6], in [7], in experiment [8] and in experiment [9]. Also, the Potency result in experiment [2], in experiment [10] and in experiment [4] was “inactive” throughout. Also, in experiment [3], the activation is 0.562% (inactive). Also, the viability change in experiment [4] is -4.04%.
In the case of `Cc1oncc1C(=O)Nc1ccc(C(F)(F)F)cc1`, the molecule was called inactive in experiment [1], in [5], in experiment [6], in experiment [7], in experiment [8] and in experiment [9]. The Potency in [2] was 2.06 µM (active). For the same molecule, the Potency entry in experiment [4] was “inactive”. For the same molecule, the viability change in [4] worked out at 0.653%.
On to `Nc1ccc(S(=O)(=O)Nc2ccnn2-c2ccccc2)cc1`, for which the outcome in experiment [1], in [5], in experiment [6], in experiment [7], in experiment [8] and in experiment [9] was inactive. Moreover, the Potency entry in experiment [2], in [10] and in experiment [4] was “inactive” in each case. For the same molecule, the activation in [3] was 1.12% (inactive). Besides, the viability change in experiment [4] was -5.45%.
As for `CCCC(CCC)C(=O)O`, the outcome in [1], in experiment [5], in experiment [6], in experiment [7], in experiment [8] and in experiment [9] was inactive. The Potency result in [2] and in experiment [4] was “inactive” throughout. For the same molecule, the activation in experiment [3] is 0.688% (inactive). For the same molecule, in experiment [4], the viability change came out at 2.98%.
Regarding `CCCc1nc2c(C)cc(-c3nc4ccccc4n3C)cc2n1Cc1ccc(-c2ccccc2C(=O)O)cc1`, the molecule was classed as inactive in experiment [1].
The same measure, in the same setting: then `CC(c1cc2ccccc2s1)N(O)C(N)=O` (stereo unspecified), with “inactive”.
Consider `CC(=O)Oc1ccccc1C(=O)O`, for which the outcome in experiment [1], in [5], in experiment [6], in experiment [7], in experiment [8] and in [9] was inactive. Besides, the Potency result in experiment [2], in [10] and in experiment [4] was “inactive” throughout. In addition, the viability change in [4] was -7.95%.
Consider `Nc1nc2c(ncn2COCCO)c(=O)[nH]1`, for which the result in experiment [1], in [5], in experiment [6], in [7], in experiment [8] and in experiment [9] was inactive. Further, the Potency entry in [2], in experiment [10] and in experiment [4] was “inactive” each time. Besides, in [4], the viability change was -1.37%.
In the case of `C#Cc1cccc(Nc2ncnc3cc(OCCOC)c(OCCOC)cc23)c1`, the result in experiment [1] was inactive.
Take `Cc1ccccc1C(OCCN(C)C)c1ccccc1` (stereo unspecified): the result in experiment [1], in experiment [5], in experiment [6], in [7], in [8] and in experiment [9] was inactive. The Potency entry in experiment [2], in [10] and in experiment [4] was “inactive” in each case. Also, the activation in experiment [3] is 0.625% (inactive). Further, in [4], the viability change amounted to 7.3%.
`CCc1ccc(CCOc2ccc(CC3SC(=O)NC3=O)cc2)nc1` (stereo unspecified): the outcome in experiment [1] was inactive.
Turning to `OC(CN1CCC(Cc2ccc(F)cc2)CC1)c1ccc(Cl)cc1` (stereo unspecified), the result in experiment [1], in [5], in experiment [6], in [7], in experiment [8] and in experiment [9] was inactive. For the same molecule, the Potency result in experiment [2], in [10] and in experiment [4] was “inactive” each time. In experiment [3], the activation is -3.12% (inactive). The viability change in [4] is -17.6%.
Take `CNC[C@H](O)c1cccc(O)c1`: the result in experiment [1], in experiment [5], in experiment [6], in experiment [7], in experiment [8] and in experiment [9] was inactive. The Potency result in [2], in experiment [10] and in experiment [4] was “inactive” each time. In addition, the viability change in experiment [4] is -8.68%.
On to `O=c1n(CCCN2CCN(c3cccc(Cl)c3)CC2)nc2ccccn12`, for which the molecule was classed as inactive in experiment [1], in experiment [5], in experiment [6], in experiment [7], in experiment [8] and in experiment [9]. Besides, the Potency result in experiment [2], in experiment [10] and in experiment [4] was “inactive” in each case. Further, the viability change in [4] was -3.91%.
In the case of `Cc1cn[nH]c1`, the molecule was called inactive in experiment [1], in experiment [5], in experiment [6], in experiment [7], in experiment [8] and in [9]. Moreover, the Potency entry in [2], in experiment [10] and in [4] was “inactive” throughout. In [4], the viability change came to 9.47%.
As to `CC(C)NCC(O)COc1ccc(COCCOC(C)C)cc1` (stereo unspecified), the molecule was called inactive in experiment [1], in experiment [5], in [6], in [7], in experiment [8] and in experiment [9]. Moreover, the Potency entry in experiment [2] and in [4] was “inactive” throughout. The activation in experiment [3] was -0.25% (inactive). In experiment [4], the viability change was 3.25%.
For the molecule `CCCc1nn(C)c2c(=O)[nH]c(-c3cc(S(=O)(=O)N4CCN(C)CC4)ccc3OCC)nc12`, in [1], the molecule was called inactive.
Take `N[C@@H]1CONC1=O`: the result in experiment [1], in experiment [5], in [6], in [7], in experiment [8] and in experiment [9] was inactive. The Potency entry in [2], in experiment [10] and in experiment [4] was “inactive” in each case. Moreover, in experiment [4], the viability change was determined as 10.9%.
Take `Cc1c(C)c2c(c(C)c1O)CCC(C)(COc1ccc(CC3SC(=O)NC3=O)cc1)O2` (stereo unspecified): the result in experiment [1] was inactive.
Turning to `CC(C)C[C@H](NC(=O)[C@@H](O)[C@H](N)Cc1ccccc1)C(=O)O`, the call in experiment [1], in experiment [6], in experiment [7], in experiment [8] and in experiment [9] was inactive. For the same molecule, the Potency entry in experiment [2] and in experiment [10] was “inactive” each time. Also, the activation in [3] was 0.938% (inactive).
Consider `N#Cc1ccc(C(c2ccc(C#N)cc2)n2cncn2)cc1`, for which the molecule was classed as inactive in experiment [1].
Take `CCCCNc1cc(C(=O)O)cc(S(N)(=O)=O)c1Oc1ccccc1`: the molecule was classed as inactive in [1], in [5], in [6], in experiment [7], in [8] and in experiment [9]. The Potency entry in experiment [2] and in experiment [4] was “inactive” in each case. In addition, the activation in experiment [3] is 1.31% (inactive). Also, the viability change in experiment [4] is 10.1%.
